This is an account of results in PubChem BioAssay (EPA / NIEHS).

Where “and” joins values, the source holds several entries; their conditions need not be identical. Equal values may be shown once. Inconclusive results are not listed. A structure can be active in one record and inactive in another. Calls of active or inactive are those of the source. How the source made its calls: active means hit-call score of the fitted dose curve at least 0.9, where 1 is the maximum; inconclusive means response in the unintended direction; inactive means score below 0.9.

In the experiment the target is human Norepinephrine Transporter (NET), SLC6A2 (gene 6530) (UniProt P23975). Put plainly: NVS_TR_hNET: NovaScreen (NVS) Transporter Assay for human Norepinephrine Transporter (NET) (AID 2283377).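 Further: cell-free membrane protein extracted from CHO cells expressing human NET.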 As for the experimental part: NVS_TR_hNET is a biochemical, single-readout assay that uses extracted gene-proteins from CHO in a cell-free assay. Measurements were taken 1 hour after chemical dosing in a 96-well plate.NVS_TR_hNET is one of one assay component(s) measured or calculated from the NVS_TR_hNET assay. It is designed to make measurements of radioligand binding, a form of binding reporter, as detected with scintillation counting signals by Filter-based radiodetection technology.Data from the assay component NVS_TR_hNET was analyzed into 1 assay endpoint. This assay endpoint, NVS_TR_hNET, was analyzed in the positive analysis fitting direction relative to DMSO as the negative control and baseline of activity. Using a type of binding reporter, loss-of-signal activity can be used to understand changes in the binding as they relate to the gene SLC6A2. Furthermore, this assay endpoint can be referred to as a primary readout, because the performed assay has only produced 1 assay endpoint. To generalize the intended target to other relatable targets, this assay endpoint is annotated to the transporter intended target family, where the subfamily is neurotransmitter transporter.
Sequence of human Norepinephrine Transporter (NET), SLC6A2 (gene 6530) (P23975 whole entry, looked up): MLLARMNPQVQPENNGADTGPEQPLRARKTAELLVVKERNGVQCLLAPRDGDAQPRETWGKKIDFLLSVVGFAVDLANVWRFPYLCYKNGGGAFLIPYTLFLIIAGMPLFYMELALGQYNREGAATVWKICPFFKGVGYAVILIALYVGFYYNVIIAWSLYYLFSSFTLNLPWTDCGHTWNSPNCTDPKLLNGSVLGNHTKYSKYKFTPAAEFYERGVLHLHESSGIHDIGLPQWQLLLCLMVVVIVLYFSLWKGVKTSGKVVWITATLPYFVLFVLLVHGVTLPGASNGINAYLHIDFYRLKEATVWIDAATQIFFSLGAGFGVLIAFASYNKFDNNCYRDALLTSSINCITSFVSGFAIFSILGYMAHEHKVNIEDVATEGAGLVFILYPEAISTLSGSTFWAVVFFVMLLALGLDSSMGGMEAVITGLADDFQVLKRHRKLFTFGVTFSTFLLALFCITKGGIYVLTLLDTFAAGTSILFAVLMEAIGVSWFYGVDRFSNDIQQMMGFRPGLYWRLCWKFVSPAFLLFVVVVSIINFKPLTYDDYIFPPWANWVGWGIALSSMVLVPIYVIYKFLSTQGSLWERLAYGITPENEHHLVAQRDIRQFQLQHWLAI
Binding assays used specific radioligands (tritiated, iodinated) with non-radioactive competitive displacement ligands in agonist or antagonist protocols (as indicated) and various reference compounds and inhibitors to titrate specific binding to receptors and transporters. Most enzyme assays (CYPs, kinases, phosphatases, proteases, HDACs) used recombinant protein and specific substrates (fluorescence mostly, some colorimetric and radioactive) and inhibitors, followed by a biochemical separation of substrate and product. All assays for the biochemical HTS were initially run in duplicate at a single concentration (10 uM for CYP450 assays and 25 uM for all others). […] Each assay was run with positive and negative controls, and concurrent controls on every plate. The follow-up (secondary) screen tested active chemical-pairs in concentration series, as well as a few additional assays not tested in the primary screen, some selected negative inactives, and several cases re-run in the concentration series for confirmatory purposes.
For `Clc1ccc(Nc2nnc(Cc3ccncc3)c3ccccc23)cc1`, the concentration at half-maximal activity (AC50) is 0.898 µM (active).

Regarding `CN(C)c1ccc(C(=C2C=CC(=[N+](C)C)C=C2)c2ccccc2)cc1`, the concentration at half-maximal activity (AC50) was 18.3 µM (active) and 5.15 µM (active).

Regarding `Oc1cccc2c(O)cccc12`, the compound was called inactive.

`Clc1ccc2c(Cl)ccnc2c1`: the concentration at half-maximal activity (AC50) was 25 µM (active).

As for `O=C1OC2(c3ccccc31)c1cc(I)c(O)c(I)c1Oc1c2cc(I)c(O)c1I`, the half-maximal activity concentration (AC50) is 0.566 µM (active).

In the case of `CCCCCc1ccc(O)cc1`, the AC50 is 14.6 µM (active).

For the compound `CCCCCCCCCCCCCCC`, the outcome was inactive.

In the case of `CC(O)COc1ccccc1` (configuration not stated), the result was inactive.

As for `CN(Cc1cnc2nc(N)nc(N)c2n1)c1ccc(C(=O)N[C@@H](CCC(=O)O)C(=O)O)cc1`, the result was inactive.

As to `NC(=NCCCCCCN=C(N)/N=C(\N)Nc1ccc(Cl)cc1)/N=C(\N)Nc1ccc(Cl)cc1`, the AC50 was 0.356 µM (active).

As to `CC(C)(C)c1ccc(O)c(O)c1`, the AC50 is 18.4 µM (active) and the compound was classed as inactive.

With `Oc1cc2ccccc2cc1O`, the outcome was inactive.

Turning to `c1ccc2c(c1)CCC2`, the compound was classed as inactive.

Turning to `C=Cc1ccc(O)c(OC)c1`, the AC50 is 19.1 µM (active).

In the case of `CCCCCCCCCCCCCCCCCC[N+](C)(C)Cc1ccccc1`, the AC50 was 2.49 µM (active).

With `N=C(N)c1ccc(OCCCCCOc2ccc(C(=N)N)cc2)cc1`, the AC50 was 0.725 µM (active).
